# Results: PubChem BioAssay AID1851 (National Center for Advancing Translational Sciences (NCATS), 2009)
# In all, about 16,000 compounds went through this assay and about 4,000 (25%) were called active. Roughly 26% stayed inconclusive and do not appear here. A selection follows. Unmarked numbers belong to inactive results. The call rests on the fitted dose curve; in most records, active means well fitted curve in the direction sought with a large enough effect; inconclusive means small, poorly fitted or top-dose-only effect, or effect the other way; inactive means no such curve, though single readings can be large or run the other way.
# Target: Cytochrome P450 2C9 (Homo sapiens) (UniProt P11712)
# Sequence (P11712 whole entry, looked up): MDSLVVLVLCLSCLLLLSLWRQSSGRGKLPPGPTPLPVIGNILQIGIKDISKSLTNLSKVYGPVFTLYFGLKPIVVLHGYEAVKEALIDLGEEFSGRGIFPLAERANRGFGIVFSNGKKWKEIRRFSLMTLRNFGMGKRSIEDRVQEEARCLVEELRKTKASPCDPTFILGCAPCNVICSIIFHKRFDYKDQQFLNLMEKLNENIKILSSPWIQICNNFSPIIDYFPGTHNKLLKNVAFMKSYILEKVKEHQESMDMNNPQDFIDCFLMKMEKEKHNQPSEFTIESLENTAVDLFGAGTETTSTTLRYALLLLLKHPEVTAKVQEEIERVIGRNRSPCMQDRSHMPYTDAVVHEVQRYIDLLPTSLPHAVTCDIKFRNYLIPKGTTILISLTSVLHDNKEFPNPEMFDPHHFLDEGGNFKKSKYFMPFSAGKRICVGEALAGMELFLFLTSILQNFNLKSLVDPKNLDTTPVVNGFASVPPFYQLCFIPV
# Assay: Cytochrome panel assay with activity outcomes
# Settings: recombinant CYP, pro-luciferin dealkylation, luminescence, p450-cyp2c9; series mostly up to 57.1 µM; activity, negative = inhibition: at the top concentration
# On the % scale 0 is the no-effect control and ±100 the full control effect.
SMILES,"activity, negative = inhibition",AC50
C[C@@H](CN1CCC(Cc2ccccc2)CC1)[C@@H](O)c1ccc(O)cc1,-1.94% (inactive),
Clc1ccc(-c2nc3ncccn3c2Nc2ccc3c(c2)OCCO3)cc1,,4.47 µM (active)
CCCCCn1c(=O)c(C(=O)c2ccccc2)nc2ccccc21,,14.1 µM (active)
CO[C@H]1[C@@H](OC(N)=O)[C@H](O)[C@@H](Oc2ccc3c(O)c(NC(=O)c4ccc(O)c(CC=C(C)C)c4)c(=O)oc3c2C)OC1(C)C,-30% [at 25.6 µM],
C[C@@](N)(C(=O)O)c1ccc(S(=O)(=O)O)cc1,-20% (inactive),
COc1cccc(/C=N/Nc2nc(N3CCCC3)nc(N3CCCC3)n2)c1O,,12.6 µM (active)
O=C1OCC(c2ccccc2)=C1c1ccc(S(=O)(=O)N2CCOCC2)s1,,12.6 µM (active)
COc1ccccc1Cn1nnc2c(=O)[nH]c(C3CCN(C(=O)c4ccc(C)cc4)CC3)nc21,,5.62 µM (active)
Nc1nc(Cl)cc(N2CCOCC2)n1,6.83% (inactive),
COC(=O)[C@@]1(Cc2ccc(OC)cc2)[C@H]2c3cc(C(=O)N4CCCC4)n(CCc4c[nH]c5ccc(O)cc45)c3C[C@H]2CN1C(=O)c1ccccc1,,3.16 µM (active)
Cc1ncn(-c2ccccc2O)c1C,9.91% [at 11.4 µM],
Cc1ccccc1OCCCN1CCCC1,,inactive
CN(Cc1ccco1)c1ncncc1-c1ccoc1,-8.69% [at 2.29 µM] (inactive),
CCOc1ccc(-c2cc(CCCC(=O)Nc3cc(OC)ccc3OC)no2)cc1,,2.24 µM (active)
COC(=O)[C@@]1(Cc2ccc(OC)cc2)[C@H]2c3cc(C(=O)N4CCCC4)n(CCCNc4ncc(C(F)(F)F)cc4Cl)c3C[C@H]2CN1C(=O)c1ccccc1,,7.94 µM (active)
O=C(O)CCCCCNC(=O)c1ccccc1Br,-16.4% (inactive),
COC(=O)N1CCC2(CC1)CCN(c1cccc(-c3ccccc3)c1)CC2,10.7% (inactive),
COc1ccc(-c2nc3cnc(N4CCNCC4)nc3n(Cc3cccc(OC)c3)c2=O)cc1,,25.1 µM (active)
O=C(NCCc1ccccc1)N1c2ccccc2Sc2ccccc21,,12.6 µM (active)
C[C@@H](C(=O)Nc1ccc2ccccc2c1)[C@H]1C[C@]1(C)[C@H](NS(=O)(=O)c1ccc2ccccc2c1)c1ccccc1,6.98% (inactive),
CN(C)c1ccc(-c2cncnc2Nc2ccccc2)cc1,-6.76% [at 2.29 µM],
CCN1C(=O)[C@H]2[C@H]3[C@H](O)[C@H](O)C/C(=N/O[C@@H]4O[C@@H](COC(C)=O)[C@@H](OC(C)=O)[C@@H](OC(C)=O)[C@H]4OC(C)=O)[C@@H]3CC[C@@H]2C1=O,19.4% [at 11.4 µM],
CC(=O)NCCNc1ncnc2ccc(-c3ccc4c(c3)OCO4)cc12,5.09% [at 2.29 µM] (inactive),
CCOC(=O)c1cnc(-c2ccccc2)nc1Oc1ccccc1,,6.31 µM (active)
Nc1nc(N)[n+]([O-])c(N)c1NCO,6.07% [at 11.4 µM],

SMILES,"activity, negative = inhibition",AC50
CCCN1CNC(=S)N(c2cccc(C)c2C)C1,16.7% (inactive),
CS(=O)(=O)N1CCC2(CCN(C(c3ccccc3)c3ccccc3)CC2)CC1,-25.5% (inactive),
Cc1ccc(C(=O)C2CCNCC2)cc1,-7.02% (inactive),
O=C(O)c1c[nH]c2cc(OCc3ccccc3)ccc2c1=O,-11.1% [at 11.4 µM],
CNc1nc(-c2ccccc2C(F)(F)F)nc2ccccc12,19.6% [at 2.29 µM],
COc1ccc(C2=NOC(C(=O)NCCN3CCOCC3)C2)cc1 (centres undefined),-10.2% (inactive),
CCN=C1NN=C(c2ccc(C)cc2)CS1,,6.31 µM (active)
COc1ccc(CNc2nc(-c3cccc(NS(C)(=O)=O)c3)nc3ccccc23)c(OC)c1,,0.158 µM (active)
O=C(c1cccc(F)c1)N1CCC2(CC1)CCN(c1ncccn1)CC2,,12.6 µM (active)
Nc1ccc(C(=O)NCC(=O)O)cc1,9.9% [at 25.6 µM],
Cc1sc(NC(=O)c2ccc(OCC(C)C)cc2)c(C(N)=O)c1-c1ccc(Cl)cc1Cl,,0.562 µM (active)
CCCSc1nc(SCC(=O)NCc2ccccc2)c2c3c(sc2n1)COC(C)(CC)C3 (centres undefined),,3.98 µM (active)
Cc1cccc(NC(=O)c2ccc([N+](=O)[O-])o2)n1,-15.3% (inactive),
O=c1[nH]n(-c2cccc(Cl)c2)c2ncccc12,-28.4% (inactive),
C=CCN1C(=CCO)[C@H]2C[C@H]3[C@@H]1CC[C@@]31c3ccccc3N3C=C4[C@@H]5N(/C=C/2[C@H]31)c1ccccc1[C@]51CC[C@H]2[C@H]1C[C@@H]4/C(=C/CO)N2CC=C,6.5% [at 25.6 µM],
CN(C)c1nc(-c2cccc(NS(C)(=O)=O)c2)nc2ccccc12,15.7% [at 2.29 µM],
C#CCn1c(S(=O)(=O)Cc2ccc(OC)cc2)nc(-c2ccccc2)c1-c1ccccc1,,2.82 µM (active)
C[C@](O)(c1ccccc1)c1nccc2ccccc12,-17.3% [at 11.4 µM] (inactive),
Cc1cc(=O)[nH]c(SCC(=O)Nc2nc3c(s2)CCCC3)n1,,15.8 µM (active)
Cc1ccc(S(=O)(=O)N2CCN(C(=O)CN3CCN(C)CC3)C2)cc1,,inactive
Fc1ccc(CSc2ncnc3sc4c(c23)CCCC4)cc1,,11.2 µM (active)
Cc1ccc(-n2ncc3c(=O)n(CC(=O)NCC4CCCO4)cnc32)cc1 (centres undefined),-23.5% (inactive),
COc1cccc(-c2ccc3ncnc(N4CCOCC4)c3c2)c1,-6.77% [at 2.29 µM],
FC(F)(F)c1nc(-c2ccncc2)ncc1-c1nnnn1-c1ccccc1,,2.82 µM (active)
